Five compounds from PubChem BioAssay can be followed below.

Molecules are shown by their SMILES. Where “and” joins values, the source holds several entries; their conditions need not be identical. Identical values can stand only once. Calls of active or inactive are those of the source.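 How the source made its calls, unless noted: active means compounds whose cell count with miR-34 switched on is under 0.7 times the count with it off; inactive means the rest.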

Test [1] in a line: hESC survival regulators, cell-based (AID 493140; call rule not given here;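 further: cells exposed to compounds for four days before counting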). The conditions noted are these: human embryonic stem cell survival screen; stronger effect = higher value.
Test [2] is described as follows: stimulators of nuclear beta-catenin in C2C12, primary screen, imaging, WNT3A-conditioned medium, mouse C2C12, NPC library (AID 1117326; in the data active means nuclear beta-catenin stimulation mostly above about 4.2%, no sharp cut-off; inactive means mostly below about 10%). As to conditions: stronger effect = higher value.
The nature of test [3]: stimulators of insulin release from INS-1E, primary screen, cell-based, 5 mM glucose, NPC library (AID 1117329;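 active means compound raises insulin release from rat beta cells at 5 mM glucose, no numeric limit stated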). The conditions noted are these: rat INS-1E insulin secretion, at 10 µM, stronger effect = higher value.
Test [4] in a line: growth inhibition of GSK3B-pretreated HCT116 cells – cell-based, CellTiter-Glo, 0.2 to 20 µM (AID 1117336;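 active means compounds lowering colon cancer cell viability after pretreatment blocking the GSK3B kinase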). The conditions noted are these: HCT116 viability after GSK3B inhibitor, at 20 µM, stronger effect = higher value. (ATP-based viability assays read luminescence as a measure of living cells.)
Test [5] in a line: inhibition of endothelial tube formation, primary screen, imaging, VEGF stimulated, CD31 staining, tube area, NPC library (AID 1117340;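 active means compound that reduces growth-factor-driven endothelial tube area in a mixed cell culture, no cutoff stated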). The conditions noted are these: VEGF-stimulated ADSC/ECFC co-culture, at 10 µM, stronger effect = higher value.
The nature of test [6]: glucagon-like peptide 1 release enhancers, primary assay, NCI-H716 cell line, NPC library (AID 1117341;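 active means compound raises GLP1 secretion from the human gut endocrine cells, with no numeric limit stated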). As to conditions: NCI-H716 cells, at 10 µM, stronger effect = higher value.
A short description of test [7]: HCT116 colon cancer cell growth inhibition, primary screen, CellTiter-Glo luminescence, NPC library (AID 1117342;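 active means compounds that lower survival of HCT116 colon cancer cells in the luminescence readout, no numeric limit stated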). The conditions noted are these: at 20 µM (top of the series).
Test [8] can be described thus: CellTiter-Glo luminescent readout of SW480 viability loss, NPC library primary (AID 1117343;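 active means compounds that lower viability of the colon cancer cells in the luminescence readout, with no numeric limit stated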). As to conditions: CellTiter-Glo luminescence; at 20 µM (top of the series) unless noted.
Test [9] in a line: decreased DLD-1 cellular survival, CellTiter-Glo luminescent readout, NPC compound collection, primary HTS (AID 1117346;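 active means compounds that lower survival of DLD-1 colon cancer cells in the luminescence readout, no cutoff given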). As to conditions: DLD-1 viability, CellTiter-Glo luminescence; at 20 µM (top of the series).
The nature of test [10]: differential killing of epithelial or mesenchymal cells, primary screen, imaging, PC-3E GFP, TEM4-18 mCherry, co-culture (AID 1345086;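 active means compounds killing one labelled cell type while sparing the other, by normalised counts and ratio limits, not self-fluorescent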;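 on all read-outs here: cells exposed to compound for 72 h before imaging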;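 on red/green cell ratio (normalised): normalised mesenchymal count divided by normalised epithelial count so high means epithelial killing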). The conditions noted are these: imaging cell counts, at 1 µM; for red/green cell ratio (normalised): actives lie on both sides, counts scaled to control wells, 1 = unselective.
A short description of test [11]: sensitizers of A549 cells to miR-34 induction, primary screen, imaging, A549 dox-inducible miR-34, nuclei and caspase counts (AID 1347080). The conditions noted are these: A549 miR-34 inducible, Hoechst nuclei count, 48 h.
The nature of test [12]: survival rescue of mitochondrial mutant cells in low glucose, primary screen, MELAS cybrids, Rieske KO mouse fibroblasts, CellTiter-Glo (AID 1508586;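 active means mean z-score across replicates of 1.96 or higher in either the MELAS or the Rieske mutant cell line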;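 further: z relative to plate mean and SD of compound and empty wells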).
The target of test [13] is NAD(+) hydrolase SARM1 (Homo sapiens) (UniProt Q6SZW1). Put plainly: SARM1 TIR NADase inhibitors, cell lysate, NAD-Glo luminescence (AID 1508614;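 active means compound whose remaining NAD level is above about 45 nM, limit read from the data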). As to conditions: SAM-TIR HEK293T lysate NADase, at 1 µM, stronger effect = higher value.
Sequence of NAD(+) hydrolase SARM1 (Homo sapiens) (Q6SZW1 whole entry, looked up): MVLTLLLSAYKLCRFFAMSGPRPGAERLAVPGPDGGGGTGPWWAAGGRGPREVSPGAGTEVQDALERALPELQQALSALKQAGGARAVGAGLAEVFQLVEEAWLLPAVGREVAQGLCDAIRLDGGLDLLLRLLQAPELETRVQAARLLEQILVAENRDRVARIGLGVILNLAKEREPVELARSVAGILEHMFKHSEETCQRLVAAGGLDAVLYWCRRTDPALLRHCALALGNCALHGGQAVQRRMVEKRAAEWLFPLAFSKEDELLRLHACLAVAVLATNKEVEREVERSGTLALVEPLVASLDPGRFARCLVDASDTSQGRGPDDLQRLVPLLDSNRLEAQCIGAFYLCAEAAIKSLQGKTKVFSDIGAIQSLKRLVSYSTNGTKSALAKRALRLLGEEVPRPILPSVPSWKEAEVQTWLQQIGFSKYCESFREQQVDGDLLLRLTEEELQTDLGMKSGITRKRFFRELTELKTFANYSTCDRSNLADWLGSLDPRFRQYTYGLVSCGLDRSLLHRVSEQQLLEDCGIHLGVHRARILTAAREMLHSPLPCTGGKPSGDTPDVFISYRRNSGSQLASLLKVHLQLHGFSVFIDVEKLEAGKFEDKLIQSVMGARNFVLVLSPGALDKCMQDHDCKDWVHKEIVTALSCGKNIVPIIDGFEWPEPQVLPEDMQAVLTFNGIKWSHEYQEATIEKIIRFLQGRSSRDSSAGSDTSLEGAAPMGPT
Test [14] in a line: liver-stage malaria parasite growth inhibition, primary screen, cell-based, HepG2, luciferase luminescence, HepG2 viability (AID 624349; in the data active means parasite load remaining mostly below about 12%, no sharp cut-off; inactive means mostly above about 10%;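 further: 100% = mean of DMSO negative control wells on the same plate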). As to conditions: P. berghei liver stage in HepG2, luciferase luminescence, concentration not given here; parasite load remaining: stronger effect = lower value; viability: measured here: HepG2 viability without parasites.
The mark [15] stands for this setting: measured here: epithelial PC-3E GFP cell survival.
[16] abbreviates: measured here: mesenchymal TEM4-18 mCherry cell survival.
[17] abbreviates: stronger effect = lower value, cell number ratio, induced over uninduced.
Setting [18] is: measured here: relative caspase fold change +Dox/-Dox.
Setting [19] is: measured here: total cells with miR-34 induction, stronger effect = lower value.
Where [20] appears, read: measured here: total cells without miR-34 induction.
[21] abbreviates: MELAS cybrid survival, CellTiter-Glo 48 h, stronger effect = higher value.
Where [22] appears, read: Rieske KO mouse fibroblast survival, CellTiter-Glo 72 h.

For `COc1cc2c(c(OC)c1OC)-c1ccc(OC)c(=O)cc1[C@@H](NC(C)=O)CC2`, the survival in test [1] is 0.333 (inactive). The nuclear beta-catenin stimulation in [2] (at 10 µM) is 77.5% (active); in [2] (stimulation, at 2 µM) it was 72.6%. In addition, the insulin secretion stimulation in [3] was 2.2% (inactive). In test [4], the viability decrease is 97.2% (active). In addition, the tube area decrease in test [5] is 105% (active). Further, the GLP1 secretion stimulation in test [6] was -3.6% (inactive). For the same compound, the inhibition of viability in [7] was 75% (active). Moreover, the viability decrease (inhibition) is 43.3% (inactive) in test [8] and 58.2% (active) in test [9]. Further, the red/green cell ratio (normalised) in [10] was 1.19 (inactive). In addition, the normalised cell number in test [10] (setting [15]) was 0.19; in test [10] (setting [16]), 0.23. Besides, the fold change in test [11] (setting [17]) is 1.43 (inactive) and 1.18 (inactive) and 0.984 (inactive); in [11] (setting [18]) it was 1.13 and 1.5 and 0.402. Moreover, the cell count in [11] (setting [19]) is 1890 and 1930 and 1700; in test [11] (setting [20]), 1330 and 1630 and 1730. For the same compound, the z-score in test [12] (setting [21]) was -2.22 (inactive); in test [12] (setting [22]), -0.272. Also, in test [13], the remaining NAD is 10 nM (inactive).

`Clc1ccc(Cn2c(CN3CCCC3)nc3ccccc32)cc1`: in test [1], the survival was 21.8 (inactive). In test [14], the parasite load remaining is 30.7% (inactive) and 102% (inactive). Further, in test [14], the viability was 47.8% and 90.5%. Further, the nuclear beta-catenin stimulation is 3.1% (inactive) in test [2] (at 10 µM) and 3% in [2] (stimulation, at 2 µM). For the same compound, the insulin secretion stimulation in test [3] was 4.9% (inactive). Further, the viability decrease in test [4] was -123% (inactive). The tube area decrease in test [5] was 14.2% (inactive). Moreover, the GLP1 secretion stimulation in test [6] was 6.1% (inactive). The inhibition of viability in test [7] was 34% (inactive). Besides, the viability decrease (inhibition) in test [8] is 61.5% (active); in [9], 19.7% (inactive). Besides, the red/green cell ratio (normalised) in [10] was 0.77 (inactive). For the same compound, the normalised cell number is 1.28 in test [10] (setting [15]) and 0.98 in test [10] (setting [16]). The fold change was 1.11 (inactive) and 0.92 (inactive) in [11] (setting [17]); 2.1 and 1.3 in test [11] (setting [18]). For the same compound, the cell count is 5510 and 8130 in test [11] (setting [19]); 4960 and 8840 in test [11] (setting [20]). Also, the results for the z-score in test [12] (setting [21]) and in test [12] (setting [22]) were 0.821 (inactive) and 0.481, respectively. In test [13], the remaining NAD was 10 nM (inactive).

In the case of `NCCCNCCSP(=O)(O)O`, the parasite load remaining in test [14] is 26.6% (inactive). Also, the viability in [14] was determined as 110%. The nuclear beta-catenin stimulation in test [2] (at 10 µM) is -1.3% (inactive); in [2] (stimulation, at 2 µM), 0.9%. Moreover, the insulin secretion stimulation in test [3] was 3% (inactive). Moreover, the viability decrease in test [4] is -4.2% (inactive). Besides, in test [5], the tube area decrease was -8.5% (inactive). The GLP1 secretion stimulation in test [6] was -1.2% (inactive). Besides, the inhibition of viability in test [7] is 2.2% (inactive). The viability decrease (inhibition) in test [8] was 0.3% (inactive); in test [9], 0% (inactive). For the same compound, the red/green cell ratio (normalised) in test [10] is 1.19 (inactive). In addition, the normalised cell number in [10] (setting [15]) is 1.03; in [10] (setting [16]), 1.23. In addition, the fold change in test [11] (setting [17]) is 1.03 (inactive) and 0.865 (inactive); in [11] (setting [18]) it was 1.84 and 1.27. Moreover, the cell count was 10300 and 9430 in test [11] (setting [19]); 10000 and 10900 in test [11] (setting [20]). The z-score was 0.141 (inactive) and 0.413 (inactive) in test [12] (setting [21]); -0.0647 and -0.947 in test [12] (setting [22]). Moreover, in test [13], the remaining NAD was 10 nM (inactive).

Take `CN(C(=O)CN(CCO)CC(=O)N(C)C(C)(C)Cc1ccccc1)C(C)(C)Cc1ccccc1`: the survival in test [1] is 8.83 (inactive). Also, the nuclear beta-catenin stimulation in [2] (at 10 µM) is 9.4% (inactive); in test [2] (stimulation, at 2 µM), 3.2%. The insulin secretion stimulation in test [3] is 1.4% (inactive). Also, the viability decrease in test [4] was -33.9% (inactive). For the same compound, the tube area decrease in test [5] was 2.2% (inactive). Further, in test [6], the GLP1 secretion stimulation was 107% (active). In addition, in [7], the inhibition of viability was 59.3% (active). Further, the figures for the viability decrease (inhibition) in [8] and in [9] were 124% (active) and 104% (active), respectively. Moreover, the red/green cell ratio (normalised) in test [10] is 1.14 (inactive). For the same compound, the values for the normalised cell number in test [10] (setting [15]) and in test [10] (setting [16]) were 1.13 and 1.29, respectively. In addition, the fold change in test [11] (setting [17]) was 0.876 (inactive) and 0.908 (inactive); in [11] (setting [18]) it was 1.3 and 4.08. Besides, the cell count in test [11] (setting [19]) is 7940 and 11300; in test [11] (setting [20]) it was 9070 and 12400. For the same compound, the z-score was 0.165 (inactive) in [12] (setting [21]) and -0.15 in [12] (setting [22]). For the same compound, in test [13], the remaining NAD is 10 nM (inactive).

As for `O=C(Oc1ccccc1C(=O)O)c1ccccc1O`, in test [14], the parasite load remaining is 63.4% (inactive). Moreover, in test [14], the viability amounted to 139%. The nuclear beta-catenin stimulation in test [2] (at 10 µM) is 0.1% (inactive); in test [2] (stimulation, at 2 µM) it was 0.1%. For the same compound, in [3], the insulin secretion stimulation was -0.5% (inactive). Also, in [4], the viability decrease is 13.4% (inactive). Further, the tube area decrease in test [5] was 3.9% (inactive). For the same compound, the GLP1 secretion stimulation in test [6] was -0.4% (inactive). In test [7], the inhibition of viability was 0.8% (inactive). Moreover, the viability decrease (inhibition) is 16.6% (inactive) in [8] and 24.3% (inactive) in [9]. For the same compound, the red/green cell ratio (normalised) in [10] was 1.15 (inactive). Further, the values for the normalised cell number in [10] (setting [15]) and in test [10] (setting [16]) were 1.17 and 1.35, respectively. For the same compound, the fold change in test [11] (setting [17]) is 0.931 (inactive) and 0.896 (inactive); in [11] (setting [18]) it was 1.03 and 3.07. In addition, the cell count is 8500 and 11000 in [11] (setting [19]); 9120 and 12300 in [11] (setting [20]). Further, the z-score was -0.0904 (inactive) in test [12] (setting [21]) and -0.293 in test [12] (setting [22]). Further, in [13], the remaining NAD is 10 nM (inactive).

One may read the viability as a read-out of living cells in per cent, often relative to untreated cells.
